AmpC nodet inh – Promiscuous and Specific Inhibitors of AmpC Beta-Lactamase (assay without detergent) | 1.8% of 71,000 active | Potency, µM (series often up to 28.7 µM) | AmpC nitrocefin hydrolysis, absorbance 480 nm, no detergent
Target sequence (P00811 whole entry, looked up): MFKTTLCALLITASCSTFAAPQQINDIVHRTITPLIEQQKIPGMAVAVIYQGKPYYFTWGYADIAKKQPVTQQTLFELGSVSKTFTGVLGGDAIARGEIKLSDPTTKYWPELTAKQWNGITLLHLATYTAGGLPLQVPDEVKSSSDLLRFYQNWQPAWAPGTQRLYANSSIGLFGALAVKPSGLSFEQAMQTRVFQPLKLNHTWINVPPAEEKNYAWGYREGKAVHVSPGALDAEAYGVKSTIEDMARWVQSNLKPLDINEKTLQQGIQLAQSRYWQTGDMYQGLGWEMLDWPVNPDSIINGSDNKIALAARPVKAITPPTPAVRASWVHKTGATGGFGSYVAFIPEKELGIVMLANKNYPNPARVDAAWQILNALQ
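Enzyme, pH 7.0 phosphate. Compound titrations were pre-incubated with AmpC for 15 min at room temperature before nitrocefin (stock 800 uM) addition; product formation was recorded at 480 nm every 20 s for 4 min.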
AmpC inh det – Promiscuous and Specific Inhibitors of AmpC Beta-Lactamase (assay with detergent). purified AmpC, nitrocefin hydrolysis with detergent. Potency, µM (series often up to 28.7 µM). 0.09% of 71,000 active. AID 584, 2007; active means well fitted curve in the direction sought with a large enough effect; inconclusive means small, poorly fitted or top-dose-only effect
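E. coli AmpC (5.3 nM) in 20 mM phosphate pH 7.0 with 0.01% Triton X-100, preincubated 15 min RT with compound; nitrocefin (2 uL of 800 uM stock) hydrolysis followed by 480 nm absorbance every 20 s over 4 min.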
Anthrax LT inh – qHTS Assay for Anthrax Lethal Toxin Internalization. Cells, anthrax lethal toxin internalization, FRET ratio (460/530). 0.67% of 70,000 active. AID 912, 2007. Potency, µM (titrated, usually from 40 µM), most hits filed as inhibitors; further: nearly all actives have a fitted effect of over 50% in size
Prx2 Sm inh – Schistosoma Mansoni Peroxiredoxins (Prx2); AID 448, 2006; Potency, µM; S. mansoni Prx2 activity coupled to TGR/GSH (TGR is thioredoxin glutathione reductase), NADPH fluorescence loss, qHTS; Schistosoma mansoni peroxiredoxin 2 (Prx2); 0.07% of 65,000 active
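qHTS, coupled TGR/Prx2 format; 15 min compound preincubation at RT; reaction started with H2O2 (2.5 mM aliquot); kinetic NADPH fluorescence decrease, ex 365/em 450 nm.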
Large screens that a line does not name were inactive; ! = repeats disagree; [ ] = another dose, or the depositor's remark. Most compounds without a hit are left out; they make up all but 2.4% or so of the library. Unless noted, the call rests on the fitted dose curve.

O=S(=O)(c1ccc2c(c1)OCCO2)N1CCC(c2nc3ccc(Cl)cc3[nH]2)CC1	Anthrax LT inh 12.6µM
O=c1cc(-c2ccccc2)oc2cc(O)c(O)c(O)c12	AmpC nodet inh 7.9µM, Anthrax LT inh 1.3µM
Cc1ccc(-c2[nH]nc3c2C(c2ccoc2)C(C#N)=C(N)O3)cc1C (stereo not drawn)	none
O=S(=O)(c1ccc(Oc2ccc(S(=O)(=O)N3CCOCC3)cc2)cc1)N1CCOCC1	none (no result: Prx2 Sm inh)
CC(=O)c1cccc(NC(=O)c2cc(-n3cnnc3)ccc2Cl)c1	none
Cc1ccc(CCNC(=O)CC2Oc3ccc(C)cc3NC2=O)cc1 (stereo not drawn)	AmpC nodet inh 3.98µM[single pt active]
CNCCCC12CCC(c3ccccc31)c1ccccc12	Anthrax LT inh 5µM!
O=c1c(O)c(-c2ccc(O)c(O)c2)oc2cc(O)ccc12	AmpC nodet inh 12.6µM!
CCCN(CCC)c1c([N+](=O)[O-])cc(C(F)(F)F)cc1[N+](=O)[O-]	Anthrax LT inh 5.01µM (no result: Prx2 Sm inh)
Cc1ccsc1C=Nc1ccc(O)cc1	AmpC nodet inh 10µM, Anthrax LT inh inconclusive
Cc1sc2nc(C(C)Sc3nnc(C)n3-c3ccccc3)[nH]c(=O)c2c1C (stereo not drawn)	none
CC(=O)OCC1=C(C(=O)O)N2C(=O)[C@@H](NC(=O)Cc3cccs3)[C@@H]2SC1	none
O=C(NCCN1CCN(c2ccccc2F)CC1)C1CCCN(S(=O)(=O)c2cnc[nH]2)C1 (stereo not drawn)	AmpC nodet inh 4µM[single pt active]
Cc1c(Cc2ccccc2)c(=O)oc2cc(OCc3nn[nH]n3)ccc12	AmpC nodet inh 10µM[single pt active], Anthrax LT inh inconclusive
O=C(Nc1ccc(Cl)cn1)c1cc(S(=O)(=O)N2CCCCC2)ccc1Cl	none
O=C(NCCC1=CCCCC1)c1ccc2c(=O)n3c(nc2c1)CCCCC3	Anthrax LT inh 12.6µM
COc1ccc(-c2nc(NC(=O)c3cc(C(C)(C)C)nn3C)sc2C)cc1	Anthrax LT inh 5µM
COc1ccccc1NC(=O)N(C1CCCC1)C1CCN(C(C)=O)CC1	none
COC(=O)Cc1ccc(NC(=O)c2ccc(Br)o2)cc1	none
CCOC(=O)N1CCN(Cc2cn3ccccc3n2)CC1	none
c1ccc2c(c1)c1c3n2CCNC3CCC1 (stereo not drawn)	Anthrax LT inh inconclusive
COc1ccccc1Nc1nc(N)nc(CSc2nc(C)cc(C)n2)n1	Anthrax LT inh inconclusive
COc1ccc(C(=O)C(CN2CCOCC2)c2ccccc2)cc1F (stereo not drawn)	Anthrax LT inh 16µM
COc1ccc(OC)c(NS(=O)(=O)Cc2ccccc2)c1	none
Cc1cccc(-c2nc(CS(=O)CC(=O)NC3CCCC3)c(C)o2)c1 (stereo not drawn)	AmpC nodet inh 4µM[single pt active]
CCOC(=O)N1CCN(C(=O)c2cccc(NC3=NC4CS(=O)(=O)CC4S3)c2)CC1 (stereo not drawn)	none
Cn1c(C(=O)N2CCN(c3ccc(Cl)cc3)CC2)cc2c(=O)n(C)c3ccccc3c21	AmpC nodet inh 3.98µM[single pt active]
Cc1cccc(C(=O)O)c1NC(=O)c1ccc(F)cc1	none (no result: Anthrax LT inh)
COc1cccc(C2=NOC(C(=O)N3CCc4ccccc4C3)C2)c1 (stereo not drawn)	Anthrax LT inh inconclusive
Cc1ccnc(SCC(=O)Nc2oc(-c3ccccc3)c(-c3ccccc3)c2C#N)n1	AmpC nodet inh inconclusive, Anthrax LT inh inconclusive
Cc1cc(C)n2nc(SCC(=O)Nc3c(C)nn(-c4ccccc4)c3C)nc2n1	none
Cc1cccc2ccccc12	none (no result: Prx2 Sm inh)
CN1CCN(c2ccc(N)c(N3CCN(C)CC3)c2)CC1	Anthrax LT inh 12.6µM
CCOCCCNC(=O)CC1Oc2ccc(C)cc2NC1=O (stereo not drawn)	AmpC nodet inh 3.98µM[single pt active]
CC(=O)Cc1nsc(NC(=O)c2cc(-c3cccc(C(F)(F)F)c3)oc2C)n1	AmpC nodet inh 16µM[single pt active]
N#Cc1cccc(NC(=O)NCCc2c[nH]c3ccccc23)c1	AmpC nodet inh 3.98µM[single pt active], Anthrax LT inh 12.6µM
Cc1[nH]nc2c1C(=O)CC(C)(C)C2	none (no result: Prx2 Sm inh)
Cc1nc2ccccc2c2oc(C(=O)Nc3ccc4c(c3)OCCO4)cc12	Anthrax LT inh 0.794µM
CCCCc1cc(=O)oc2cc(OCc3nn[nH]n3)c(Cl)cc12	none
O=S(=O)(c1ccccc1)N1CCC2(CCCN(c3ccncc3)C2)CC1	Anthrax LT inh 1µM
COc1ccc(OC)c(-c2cc(C(=O)Nc3c(C)n(C)n(-c4ccccc4)c3=O)no2)c1	Prx2 Sm inh 7.1
COC(=O)C1CCN(C(c2cc(OC)c(OC)c(OC)c2)c2sc3nc(C)nn3c2O)CC1 (stereo not drawn)	none
Cc1ccc(-c2csc(N)n2)s1	AmpC nodet inh inconclusive, Anthrax LT inh inconclusive
O=C(c1cc2c(s1)CCCCC2)N1CCN(c2ncccn2)CC1	none
NC(=O)c1cn(-c2ccccc2)nc1-c1cccnc1	none
O=C(OCC1OC2C(Oc3nc(=O)ccn32)C1O)c1ccccc1 (stereo not drawn)	none
O=C(NCCc1ccccc1)C1CCCN(S(=O)(=O)c2cnc[nH]2)C1 (stereo not drawn)	none
CCCCn1nnc(NC(=O)COc2cc(C)ccc2C(C)C)n1	Anthrax LT inh 10µM
Oc1ccc2c3c1O[C@H]1c4[nH]c5ccccc5c4C[C@]4(O)[C@H](C2)N(CC2CC2)CC[C@@]314	Anthrax LT inh inconclusive
O=C(CC1(O)C(=O)Nc2cc(Cl)cc(Cl)c21)c1ccccc1O (stereo not drawn)	AmpC nodet inh 13µM, AmpC inh det 10µM
Cc1noc(C)c1CSCC(=O)OCc1nc2ccccc2c(=O)n1CC#N	Anthrax LT inh inconclusive
Cc1ccc(N(CC(O)COCc2ccco2)S(=O)(=O)c2ccc(C)cc2)cc1 (stereo not drawn)	none
COC(=O)c1ccccc1NC(=O)N1CCN(C/C=C/c2ccccc2)CC1	none
COc1ccccc1C(=O)Nc1c(C)n(C)n(-c2ccccc2)c1=O	none (no result: Prx2 Sm inh)
CCOC(=O)c1ccc(NC(=O)Nc2ccc(S(N)(=O)=O)cc2)cc1	none (no result: Anthrax LT inh)
COc1ncnc2c1oc1nc(C(C)C)c3c(c12)CC(C)(C)OC3	none
Cc1nc2ccccc2c2oc(C(=O)NCC3COc4ccccc4O3)cc12 (stereo not drawn)	Anthrax LT inh 5.01µM
Cc1ccc2c(CC(=O)OCn3nnc4ccccc4c3=O)coc2c1	none
COc1cccc(CNc2nc3ccccc3n2CCN2CCCCC2)c1	none
CCCS(=O)(=O)c1nnnn1-c1cccc(OC)c1	Anthrax LT inh 3.2µM
COCCCNC(=O)CN1C(=O)CSc2ncccc21	none
COc1ccc(N(CC(=O)N2CCN(Cc3ccc4c(c3)OCO4)CC2)S(C)(=O)=O)cc1OC	none
Cc1noc(C)c1S(=O)(=O)N(CC(=O)Nc1ccc2c(c1)OCO2)c1ccc(C(C)C)cc1	Anthrax LT inh inconclusive
Cc1oc(-c2ccccc2F)nc1CS(=O)(=O)CC(=O)N1CCN(Cc2ccccc2)CC1	none
COc1ccc(Br)cc1CNC(=O)C1CCCN(S(C)(=O)=O)C1 (stereo not drawn)	Anthrax LT inh 10µM
Cc1cc(C)n(-c2nc3ccccc3nc2N2CCN(S(=O)(=O)c3ccc(F)c(C)c3)CC2)n1	none
O=C(c1cnn2ccccc12)N1CCCc2ccccc21	AmpC nodet inh 3.98µM[single pt active]
Cc1ccc(C(=O)Cn2c3c(sc2=N)CCCC3)cc1	Anthrax LT inh 16µM
CC(C)c1ccc2oc(-c3cc(N)ccc3O)nc2c1	Anthrax LT inh 12.6µM (no result: Prx2 Sm inh)
Cc1cc(C)n2nc(SCC(=O)Nc3ccc(F)cc3)nc2n1	AmpC nodet inh 3.98µM[single pt active], Prx2 Sm inh inconclusive

Source: PubChem (National Center for Advancing Translational Sciences (NCATS))
